Laboratory results from PubChem BioAssay.

Experiment: small-molecule binders of probe aNOTCH2, primary screen, biochemical, small-molecule microarray, 635/667 nm fluorescence (AID 1121);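 note: score merges feature fluorescence read at 667 nm with its signal to noise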
Conditions: higher = more signal

| Compound | composite z-score |
| --- | --- |
| COCC#Cc1ccc([C@@H]2N[C@H](C(=O)O)CC[C@H]2C)cc1 | -0.144 |
| C#CCCCON=C1[C@H]2CCn3c(=O)n([C@@H](CC)c4ccccc4)c(=O)n3[C@H]2[C@H](O)[C@@H]2O[C@H]12 | -0.0745 |
| O=C1CCCC=C1C(O)C1CCCCC1 (configuration not stated) | -0.0818 |
| C[C@@H](c1ccccc1)N1C(=O)[C@H]2[C@H]3[C@H](O)[C@H](O)CC(=NOC[C@@H](O)COCc4ccco4)[C@H]3CC[C@H]2C1=O | -0.189 |
| CCOC(=O)[C@H](CC(C)C)NC(=O)CCC1CC(OC(=O)NCCc2ccc(F)cc2)CC2(CCCC(COC(=O)NCc3cccc4ccccc34)O2)O1 (some centres not stated) | 0.12 |
| COC(=O)[C@H](C)NC(=O)CCC1CC(OC(=O)NCCc2ccc(F)cc2)CC2(CCCC(COC(=O)NCCc3ccccc3OC)O2)O1 (some centres not stated) | -0.0061 |
| CCOC(=O)CCN1C(=O)[C@H]2[C@H]3[C@H](O)[C@H](O)CC(=NOCC(C)C)[C@@H]3CC[C@H]2C1=O | -0.186 |
| CC[C@@H](c1ccccc1)n1c(=O)n2n(c1=O)[C@H]1[C@H](O)[C@@H]3O[C@@H]3C(=NOCc3ccccc3)[C@H]1CC2 | -0.203 |
| COc1ccc(O[C@H]2C=C[C@@H](c3ccccc3)O[C@@H]2CON=C(C)CCN2CCCc3nc(C)c(C)cc32)cc1 | -0.048 |
| COC(OC)[C@@H](C)[C@H](OC)[C@@H](C)[C@H](OC)c1ccccc1 | -0.15 |
| CC(CCN1CCc2nc(-c3ccccc3)c(-c3ccccc3)cc2C1)=NO[C@@H](C)c1cc(-c2c(C)cc(C)cc2C)no1 | -0.164 |
| CO[C@H]1COC(=O)CCC[C@H](C)[C@H](OC)COC(=O)CC=C[C@@H]1C | -0.118 |
